Over roughly 33,000 sequences, “E-score (-0.5 to 0.5)” has its median near -0.021; the highest 2% begin near 0.32. What follows is part of a selection rich in the highest values, with near analogues and random picks from the rest.
Target: T1, Zap1 (UniProt P47043)
T1 sequence: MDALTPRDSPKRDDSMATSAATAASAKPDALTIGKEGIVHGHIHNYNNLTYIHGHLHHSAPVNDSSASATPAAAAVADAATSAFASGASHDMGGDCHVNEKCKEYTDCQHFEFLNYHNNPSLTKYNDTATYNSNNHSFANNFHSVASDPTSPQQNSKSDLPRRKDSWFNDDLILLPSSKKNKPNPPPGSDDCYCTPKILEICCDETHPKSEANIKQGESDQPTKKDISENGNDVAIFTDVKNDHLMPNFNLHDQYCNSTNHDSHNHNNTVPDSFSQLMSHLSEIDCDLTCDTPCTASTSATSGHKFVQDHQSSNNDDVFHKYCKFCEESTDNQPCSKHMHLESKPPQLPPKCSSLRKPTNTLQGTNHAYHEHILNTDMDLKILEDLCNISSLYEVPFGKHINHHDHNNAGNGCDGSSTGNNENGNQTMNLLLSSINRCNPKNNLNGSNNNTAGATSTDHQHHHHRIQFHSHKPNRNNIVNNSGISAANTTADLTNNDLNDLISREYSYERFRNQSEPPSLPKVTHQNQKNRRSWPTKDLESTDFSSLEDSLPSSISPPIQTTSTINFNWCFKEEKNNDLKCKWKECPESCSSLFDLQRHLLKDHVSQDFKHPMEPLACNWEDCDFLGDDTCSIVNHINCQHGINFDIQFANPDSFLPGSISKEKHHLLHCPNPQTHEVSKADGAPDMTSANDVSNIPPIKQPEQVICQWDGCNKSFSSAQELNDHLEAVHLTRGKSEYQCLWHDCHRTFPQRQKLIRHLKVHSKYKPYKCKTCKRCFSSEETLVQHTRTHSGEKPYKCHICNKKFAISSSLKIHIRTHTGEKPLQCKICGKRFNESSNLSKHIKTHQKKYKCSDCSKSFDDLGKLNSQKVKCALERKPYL
Test: PBM E-score (8-mer binding enrichment) (E-score (-0.5 to 0.5)); higher = stronger / more preferred TF binding
Conditions: protein concentration: 200 nM; construct: GST-full length
Protocol: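 Universal 'all 10-mer' protein binding microarrays (Agilent AMADID 015681) probed with GST-tagged S. cerevisiae TFs (full-length or DBD) made by in vitro transcription/translation (PURExpress), about 100-200 nM. Bound TF was detected with fluorescent anti-GST. Each ungapped 8-mer (which stands for itself and its reverse complement) is scored by the PBM enrichment score (E-score), a modified Wilcoxon-Mann-Whitney statistic from -0.5 to +0.5, computed with the Universal PBM Analysis Suite. Scale: above 0.35 generally sequence-specific binding.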

Going from ACGTTGAG to TCCTTAAA, the “PBM E-score” value rises from -0.0801 to 0.15.

Compared with AGATTTGC, ATATCTCC is lower in “PBM E-score” value: -0.0426 for the first, -0.149 for the second.

Going from ATTGACTC to GGACAGCC, the “PBM E-score” value falls from 0.049 to -0.0735.

Going from CATCGACC to TTCTTCAA, the “PBM E-score” value rises from -0.0318 to 0.0925.

Compared with ACCCCCTA, CAAACCTA is higher in “PBM E-score” value: -0.354 for the first, 0.166 for the second.

Compared with CAACCCTA, GAACCCTA is lower in “PBM E-score” value: 0.442 for the first, 0.272 for the second.

First: CAACCCTG
Second: AAACCCTT
The “PBM E-score” value of the first is higher: 0.419 for the first, 0.272 for the second.

Compared with AAACCCAA, CAACCCGG is lower in “PBM E-score” value: 0.312 for the first, 0.213 for the second.

First: AAACCCTA
Second: AACCCCTA
The “PBM E-score” value of the first is higher: 0.423 for the first, 0.389 for the second.

Going from CAACCCTC to ATCCCCTA, the “PBM E-score” value falls from 0.258 to 0.0194.

Compared with CGAAGCAG, AGGCTGGA is lower in “PBM E-score” value: -0.165 for the first, -0.23 for the second.

First: CACCAGGA
Second: AATCGCGG
The “PBM E-score” value of the first is higher: 0.0532 for the first, -0.0922 for the second.

Going from GAAAAGAC to CACCAAGA, the “PBM E-score” value falls from 0.0296 to 0.0172.

Compared with ATCAACGC, AGTAGTCA is lower in “PBM E-score” value: -0.0956 for the first, -0.276 for the second.

First: CAGATACA
Second: GTAGCACA
The “PBM E-score” value of the first is higher: 0.0912 for the first, 0.017 for the second.

Compared with GCATCCAA, AGGGAGAA is higher in “PBM E-score” value: -0.203 for the first, -0.148 for the second.

First: CGACCCTA
Second: AACCCCGT
The “PBM E-score” value of the first is higher: 0.328 for the first, 0.277 for the second.

First: AACCCCCT
Second: GGACCCTA
The “PBM E-score” value of the first is lower: -0.187 for the first, 0.159 for the second.

Going from CACCCCTA to TACCCCTA, the “PBM E-score” value rises from 0.0983 to 0.366.

First: GACCCCTA
Second: AACCCCTT
The “PBM E-score” value of the first is lower: 0.276 for the first, 0.38 for the second.

First: AGACCCTA
Second: CGTCTCTA
The “PBM E-score” value of the first is higher: 0.298 for the first, -0.19 for the second.

First: GCTAAAAC
Second: CGTATCCA
The “PBM E-score” value of the first is higher: 0.0736 for the first, -0.133 for the second.

Compared with CGGTTGAA, CCACAGCC is lower in “PBM E-score” value: 0.221 for the first, -0.17 for the second.

Compared with CACCTTTA, GACCTTCA is lower in “PBM E-score” value: 0.118 for the first, 0.0992 for the second.

Going from AACCTTCA to AGCCTTTA, the “PBM E-score” value falls from 0.368 to 0.132.

Compared with AGCCTTTC, GACCTTTA is higher in “PBM E-score” value: -0.185 for the first, 0.401 for the second.

Going from AACCTTTC to ATCCTTTA, the “PBM E-score” value falls from 0.324 to 0.092.

Going from CACCTTTC to AACCTTCC, the “PBM E-score” value rises from 0.0949 to 0.21.

Going from GGCCTTTA to AACCTTTA, the “PBM E-score” value rises from 0.114 to 0.398.

Compared with ATAGTTGC, ACGTCGCA is lower in “PBM E-score” value: 0.135 for the first, -0.0322 for the second.

First: GGTGAACA
Second: GCGCTATA
The “PBM E-score” value of the first is lower: -0.231 for the first, -0.105 for the second.

Going from CGCTATCA to CAGCAAGC, the “PBM E-score” value falls from -0.078 to -0.389.

First: ACCTAGGC
Second: GTGATAAC
The “PBM E-score” value of the first is lower: -0.26 for the first, 0.251 for the second.

Going from CATCCTCC to GATAGCTA, the “PBM E-score” value falls from -0.176 to -0.298.

Compared with GGCTCAAA, AGGAACAA is higher in “PBM E-score” value: -0.176 for the first, 0.00761 for the second.

Compared with AACCTTGG, AACCTTCG is higher in “PBM E-score” value: 0.274 for the first, 0.305 for the second.

Going from AACCTTTG to AGATCGCT, the “PBM E-score” value falls from 0.377 to -0.204.

First: GAAACTCC
Second: ACAGATCA
The “PBM E-score” value of the first is lower: -0.206 for the first, 0.0477 for the second.

First: AGGTTAAA
Second: CGGTTTAA
The “PBM E-score” value of the first is higher: 0.376 for the first, 0.0515 for the second.

First: CGGTTAAA
Second: TGGTTAAA
The “PBM E-score” value of the first is lower: 0.328 for the first, 0.379 for the second.

Compared with ATGTTAAA, TCGTTAAA is lower in “PBM E-score” value: 0.0569 for the first, -0.0347 for the second.

First: ACGTTAAA
Second: TAGTTAAA
The “PBM E-score” value of the first is lower: 0.101 for the first, 0.234 for the second.

First: CTGTTAAA
Second: CTGTTGCA
The “PBM E-score” value of the first is lower: 0.0123 for the first, 0.201 for the second.

Source: the supplement of paper PMC3334620
